Results with a measured potency or affinity are listed apart. Inconclusive results are not listed. Calls of active or inactive are those of the source.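 Rule for the calls: active = signal-lowering compounds whose fitted half-maximal concentration is at or below twice the top tested dose in every run; inconclusive = runs disagree, flat 30 to 70% inhibition, or poor curve fit; inactive = the rest.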
experiment: CMV-driven luciferase expression suppression in HEK293 – cell-based, luminescence, dry powder, counter-screen for Pax8 inhibitor project, dose response (AID 743020); details: HEK293 CMV-luciferase reporter, SteadyGlo luminescence, 24 h; series mostly up to 35 µM;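 note: HEK293 cells stably expressing the CMV luciferase reporter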

| Compound | outcome | activity change, negative = inhibition |
| --- | --- | --- |
| COc1ccc(S(=O)(=O)Nc2ccc3c(c2)CC(=O)N([C@@H](C)CO)C[C@@H](C)[C@H](CN(C)Cc2ccc(-c4ccccc4)cc2)O3)cc1 | inactive | – |
| C[C@H](O)C#Cc1cnc2c(c1)C(=O)N([C@H](C)CO)C[C@H](C)[C@H](CN(C)Cc1ccc(-c3ccccc3)cc1)O2 | inactive | – |
| O=C(c1ccc(F)cc1)N1C[C@@H]2N[C@H](C1)C2c1ccc(-c2ccc(F)cc2)cc1 (some centres undefined) | inactive | – |
| C[C@H](O)C#Cc1ccc2c(c1)O[C@H](CN(C)Cc1ccc(-c3ccccc3)cc1)[C@@H](C)CN([C@H](C)CO)S2(=O)=O | inactive | – |
| C[C@@H]1CN([C@H](C)CO)C(=O)Cc2cc(NS(=O)(=O)c3ccccc3)ccc2O[C@@H]1CN(C)S(=O)(=O)c1ccc(Cl)cc1 | inactive | – |
| C[C@@H]1CCCCO[C@H](CN(C)C)[C@H](C)CN([C@H](C)CO)C(=O)c2cc(NC(=O)Nc3cccc4ccccc34)ccc2O1 | inactive | – |
| C[C@@H]1CN([C@H](C)CO)C(=O)c2c(c3ccccc3n2C)-c2ccccc2CO[C@@H]1CN(C)C | inactive | – |
| COc1ccccc1S(=O)(=O)N(C)C[C@@H]1Oc2cc(C#CCC3CCCC3)ccc2S(=O)(=O)N([C@@H](C)CO)C[C@@H]1C | inactive | – |
| CCCN(C)C[C@H]1OCCCC[C@@H](C)Oc2ccc(NC(=O)c3ccccc3)cc2C(=O)N([C@H](C)CO)C[C@H]1C | inactive | – |
| C[C@@H]1CN([C@@H](C)CO)C(=O)Cc2cc(NC(=O)Nc3ccc(F)cc3)ccc2O[C@H]1CN(C)CC1CCCCC1 | inactive | – |
| O=C(Nc1cccc(F)c1)N[C@@H]1CC[C@@H](CCNS(=O)(=O)c2cccc(Cl)c2)O[C@@H]1CO | inactive | – |
| C[C@@H]1CN([C@@H](C)CO)C(=O)Cc2cc(N(C)C)ccc2O[C@H]1CN(C)Cc1ccc(Oc2ccccc2)cc1 | inactive | – |
| Cc1ccc(S(=O)(=O)Nc2ccc3c(c2)C(=O)N([C@@H](C)CO)C[C@@H](C)[C@@H](CN(C)Cc2ccc(C(F)(F)F)cc2)OCCCC[C@@H](C)O3)cc1 | inactive | – |
| Cc1cccc(-c2ccc([C@H]3[C@H](CO)N4CCCCN(S(=O)(=O)c5ccccc5C)C[C@@H]34)cc2)c1 | inactive | – |
| C[C@H]1CCCCO[C@@H](CN(C)C(=O)Nc2ccc(C(F)(F)F)cc2)[C@@H](C)CN([C@@H](C)CO)C(=O)c2cc(NS(=O)(=O)c3cn(C)cn3)ccc2O1 | inactive | – |
| C[C@@H]1CN([C@H](C)CO)C(=O)c2cc(NC(=O)Nc3ccccc3)ccc2O[C@@H](C)CCCCO[C@H]1CN(C)Cc1ccc(Cl)c(Cl)c1 | inactive | – |
| C[C@H]1CCCCO[C@@H](CN(C)C)[C@@H](C)CN([C@@H](C)CO)C(=O)c2cc(NC(=O)Nc3ccc(C(F)(F)F)cc3)ccc2O1 | inactive | – |
| C[C@H](CO)N1C[C@H](C)[C@@H](CN(C)Cc2ccc(-c3ccccc3)cc2)Oc2ccc(NC(=O)Cc3ccccc3)cc2CC1=O | inactive | – |
| C[C@H](CO)N1C[C@H](C)[C@H](CN(C)C(=O)NC2CCCCC2)Oc2cc(C#Cc3ccc(F)cc3)ccc2S1(=O)=O | inactive | – |
| O=C(Nc1ccc(C(F)(F)F)cc1)N1C[C@@H]2N[C@H](C1)C2c1ccc(-c2ccccc2)cc1 (some centres undefined) | inactive | – |

| Compound | outcome | activity change, negative = inhibition |
| --- | --- | --- |
| C[C@@H]1CCCCO[C@H](CN(C)Cc2ccc(C(F)(F)F)cc2)[C@H](C)CN([C@@H](C)CO)C(=O)c2cc(NC(=O)Nc3ccc(F)cc3)ccc2O1 | inactive | – |
| Cc1ccc(S(=O)(=O)Nc2ccc3c(c2)C(=O)N([C@@H](C)CO)C[C@@H](C)[C@@H](CN(C)Cc2ccc(C(F)(F)F)cc2)OCCCC[C@H](C)O3)cc1 | inactive | – |
| C[C@H](CO)N1C[C@H](C)[C@H](CN(C)C(=O)NC2CCCCC2)OCCCC[C@H](C)Oc2ccc(NC(=O)Nc3ccc(C(F)(F)F)cc3)cc2C1=O | inactive | – |
| C[C@@H]1CN([C@@H](C)CO)S(=O)(=O)c2ccc(C#Cc3ccc(F)cc3)cc2O[C@H]1CN(C)C(=O)NC1CCCCC1 | inactive | – |
| C[C@@H]1CN([C@@H](C)CO)C(=O)Cc2cc(NC(=O)c3ccncc3)ccc2O[C@@H]1CN(C)Cc1ccc(-c2ccccc2)cc1 | inactive | – |
| Cc1ccc(S(=O)(=O)Nc2ccc3c(c2)C(=O)N([C@@H](C)CO)C[C@@H](C)[C@@H](CN(C)Cc2ccc(Cl)c(Cl)c2)OCCCC[C@@H](C)O3)cc1 | inactive | – |
| O=C(C[C@H]1CC[C@@H]2[C@H](COC[C@@H](O)CN2Cc2ccc(F)cc2)O1)NCc1ccccc1Cl | inactive | – |
| CCCC#Cc1ccc([C@@H]2[C@H]3CN(S(=O)(=O)c4ccccc4F)CCCCN3[C@H]2CO)cc1 | inactive | – |
| Cc1ccc(S(=O)(=O)N[C@@H]2C=C[C@@H](CC(=O)N3CCC(Cc4ccccc4)CC3)O[C@@H]2CO)cc1 | inactive | – |
| COc1cccc(S(=O)(=O)N(C)C[C@H]2OCc3ccccc3-c3c(n(C)c4ccccc34)C(=O)N([C@@H](C)CO)C[C@H]2C)c1 | inactive | – |
| C[C@@H]1CN([C@@H](C)CO)C(=O)c2ccccc2-c2ccccc2CO[C@@H]1CN(C)Cc1ccc2c(c1)OCCN2C | inactive | – |
| C[C@@H]1CCCCO[C@H](CN(C)Cc2ccccc2)[C@H](C)CN([C@H](C)CO)C(=O)c2cc(NC(=O)Nc3ccc(C(F)(F)F)cc3)ccc2O1 | inactive | – |
| O=C(C[C@H]1CC[C@H]2[C@@H](COC[C@@H](O)CN2Cc2ccc(F)cc2)O1)NCc1ccccc1Cl | inactive | – |
| C[C@@H]1CN([C@@H](C)CO)C(=O)Cc2cc(NC(=O)C3CC3)ccc2O[C@H]1CN(C)Cc1ccc(-c2ccccc2)cc1 | inactive | – |
| COc1ccc(S(=O)(=O)N2CCCCN3[C@H](C2)[C@@H](c2ccc(C#CC(C)C)cc2)[C@@H]3CO)cc1 | inactive | – |
| C[C@@H]1CCCCO[C@@H](CN(C)C(=O)Nc2ccccc2)[C@H](C)CN([C@H](C)CO)C(=O)c2cc(NC(=O)Nc3ccc(C(F)(F)F)cc3)ccc2O1 | – | 5.92% [at 8 µM] (inactive) |
| C[C@@H]1CCCCO[C@H](CN(C)Cc2ccc(C(F)(F)F)cc2)[C@@H](C)CN([C@@H](C)CO)C(=O)c2cc(NS(=O)(=O)c3cccs3)ccc2O1 | inactive | – |
| COc1ccc(S(=O)(=O)Nc2ccc3c(c2)C(=O)N([C@@H](C)CO)C[C@H](C)[C@H](CN(C)Cc2ccc(C(F)(F)F)cc2)OCCCC[C@@H](C)O3)cc1 | inactive | – |
| C[C@@H]1CN([C@@H](C)CO)C(=O)Cc2cc(NS(=O)(=O)c3ccc(F)cc3)ccc2O[C@H]1CN(C)Cc1ccc(Oc2ccccc2)cc1 | inactive | – |

Reference: PubChem BioAssay
